Inconclusive results are not listed. Entries that show only a call come without a potency. Calls of active or inactive are those of the source. Calls come from the whole dose curve; as a rule, active = well fitted inhibition curve with a large enough effect; inconclusive = small, poorly fitted or top-dose-only effect; inactive = flat fitted curve, though single readings scatter. Where a SMILES comes first, the peptide text is derived from it. Bridges are numbered along the chain shown (N, C = ends). [ ]: non-standard residue; d: D form. The star is where a group is joined. X1 = CCC(C)C(N)C1=NC(C(=O)*)CS1; dOrn = NCCC[C@@H](N)C(=O)O

Calcium and integrin-binding protein 1 (Homo sapiens), sequence (Q99828 whole entry, looked up): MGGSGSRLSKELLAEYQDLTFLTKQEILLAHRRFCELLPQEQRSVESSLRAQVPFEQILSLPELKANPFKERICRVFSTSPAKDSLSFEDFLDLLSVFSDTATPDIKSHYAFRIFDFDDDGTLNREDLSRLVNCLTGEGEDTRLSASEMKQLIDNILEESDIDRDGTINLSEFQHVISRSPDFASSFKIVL

This assay concerns the target Calcium and integrin-binding protein 1 (Homo sapiens) (UniProt Q99828). The experiment in a line: Primary qHTS for Identification of Calcium Integrin Binding Protein 1 (CIB1) Competitor (AID 1508620).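 Note: GST tagged CIB1 binding a fluorescein labelled alphaIIb integrin peptide tracer; top concentration of the series differs between compounds.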 The note with it: CIB1-GST / FITC-alphaIIb peptide fluorescence polarization; series mostly up to 57.7 µM. A digest of the protocol: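 Fluorescence polarization competition: CIB1-GST (1 uM final) preincubated with compound 15 min at room temperature, then FITC-labeled alphaIIb peptide (100 nM final) added for another 15 min. Polarization read at Ex 480/Em 540.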
A general note: Quantitative high-throughput screening tests each substance at several concentrations.
Regarding `CC1=C2[C@@H]([C@H](C)CC[C@H]2/C=C(\C)C(=O)O)[C@H](O)C1`, the Potency entry is “inactive”.
Regarding `C=CCc1ccc(O[C@@H]2O[C@H](CO[C@@H]3O[C@H](CO)[C@@H](O)[C@H](O)[C@H]3O)[C@@H](O)[C@H](O)[C@H]2O)c(O)c1`, the Potency entry was “inactive”.
On to `C/C(=C\CO)CC/C=C(\C)C(=O)O[C@H]1[C@H](OC2OC=C(C(=O)O)C3CCC(C)(O)C23)O[C@H](CO)[C@@H](O)[C@@H]1O` (some centres not stated), for which the Potency result is “inactive”.
For `COC1C=C([C@@H]2CC=C3[C@@]4(C)C(CC[C@]32C)[C@@]2(C)C=CC(=O)C(C)(C)C2C[C@H]4OC(C)=O)C(=O)O1` (some centres not stated), the Potency result is “inactive”.
Regarding `C/C=C(\C)C(=O)OC[C@H]1O[C@H](O[C@H]2O[C@H](CO)[C@@H](OC(=O)/C(C)=C/C)[C@H](O)[C@H]2O[C@@H]2O[C@H](CO)[C@@H](O)[C@H](O)[C@H]2O)[C@H](O[C@@H]2O[C@H](CO)[C@@H](O)[C@H](O)[C@H]2O)[C@@H](O)[C@@H]1O`, the Potency result was “inactive”.
With `CN1C(=O)c2ccccc2NC(=O)[C@]12O[C@@H]2c1cccc(O)c1`, the Potency result was “inactive”.
Consider `CC(C)C(=O)c1cn(CC(=O)COc2ccc(Oc3ccccc3)cc2)c2ccc(C(=O)O)cc12`, for which the Potency result is “inactive”.
As for `CCC(C)C(N)C1=NC(C(=O)N[C@@H](CC(C)C)C(=O)N[C@H](CCC(=O)O)C(=O)N[C@H](C(=O)N[C@H]2CCCCNC(=O)[C@H](CC(N)=O)NC(=O)[C@@H](CC(=O)O)NC(=O)[C@H](Cc3cnc[nH]3)NC(=O)[C@@H](Cc3ccccc3)NC(=O)[C@H]([C@@H](C)CC)NC(=O)[C@@H](CCCN)NC2=O)[C@@H](C)CC)CS1` (some centres not stated) (X1-L[dE]IK[dOrn]I[dF]H[dD]N; lactam 4-C), the Potency result was “inactive”.
For `O=C(/C=C/c1ccc(O)cc1)O[C@H]1[C@@H]2C=CO[C@@H](O[C@@H]3O[C@H](CO)[C@@H](O)[C@H](O)[C@H]3O)[C@@H]2[C@@]2(CO)O[C@@H]12`, the Potency entry was “inactive”.
As to `C=C1CC[C@H]2[C@@](C)(CCC(O)[C@@]2(C)CO)[C@@H]1C/C=C(/C(=O)O)C(O)CO` (some centres not stated), the Potency result is “inactive”.
With `COc1ncc(-c2ccc3c(Nc4cc(Oc5cc(F)cc(F)c5)cc(C(=O)O)c4)c(S(=O)(=O)NC4CC4)cnc3c2)c(OC)n1`, the Potency result was “inactive”.
As to `CN(NC(=O)CC(=O)NN(C)C(=S)c1ccccc1)C(=S)c1ccccc1`, the Potency result was “inactive”.
With `CC1(C)O[C@]23C[C@H]1C[C@H](OC(=O)c1ccoc1)[C@]2(C)[C@@H](OC(=O)c1ccoc1)CCC3(C)O` (some centres not stated), the Potency result was “inactive”.
For the molecule `COC(=O)C12C(=O)C(C)=C(O)C1(C)C(C)=CC1C34CCC(OC3=O)C(C)(C)C4CCC12C` (configuration not stated), the Potency entry was “inactive”.
For the molecule `CC(C)[C@H]1CCC(CO)=C[C@@H]1/C=C(\CO)C(=O)O`, the Potency result was “inactive”.
As for `C=C1CCC2C(C)(CO[C@@H]3O[C@H](CO)[C@@H](O)[C@H](O)[C@H]3O)C(O)CCC2(C)C1C(=O)CC1=CCOC1=O` (some centres not stated), the entry is “inactive”.
As for `CC1(CO)CC2C(O)C(=O)C3(CO)CC3(C)C2C1` (configuration not stated), the Potency result was “inactive”.
As for `C=CCc1ccc(O[C@@H]2O[C@H](CO)[C@@H](O)[C@H](O)[C@H]2O)c(OC)c1`, the Potency entry is “inactive”.
On to `COc1cc(C2Oc3c(O)cc(CCCO)cc3C2CO)ccc1O[C@H]1O[C@H](C)[C@@H](O)[C@H](O)[C@@H]1O` (some centres not stated), for which the Potency result is “inactive”.
Turning to `COc1ccc2c(c1)O[C@H](O[C@@H]1O[C@H](CO)[C@@H](O)[C@H](O)[C@H]1O)C(=O)N2`, the Potency entry was “inactive”.
Turning to `CC1CCC2(C(=O)OC3OC(COC4OC(CO)C(O)C(O)C4O)C(O)C(O)C3O)CCC3(C)C(=CCC4C5(C)CCC(O)C(C)(C(=O)O)C5CCC43C)C2C1(C)O` (configuration not stated), the Potency entry was “inactive”.
Turning to `Cc1coc2c1CC1OC1(C)CCC1OC1(C)C2` (configuration not stated), the Potency entry is “inactive”.
For `C=C1CCC2C(C)(C(=O)O)CC(O)CC2(C)C1CC/C(C)=C/C(=O)O` (configuration not stated) the value was “inactive”; for `C[C@]12CC[C@@H]3c4ccc(O[C@@H]5O[C@H](C(=O)O)[C@@H](O)[C@H](O)[C@H]5O)cc4CC[C@H]3[C@@H]1CCC2=O`, “inactive”.
Regarding `COc1c(C)c2c(c(O)c1C/C=C(\C)CC/C=C(\C)CCC(=O)O)C(=O)OC2`, the Potency result was “inactive”.
As for `COC(=O)[C@H](CC1C=NC=N1)NCC12CC3CC(CC(C3)C1)C2` (some centres not stated), the entry is “inactive”; as for `COC(=O)[C@@]1(C)CC[C@]2(C(=O)O[C@@H]3O[C@H](CO)[C@@H](O)[C@H](O)[C@H]3O)CC[C@]3(C)C(=CCC4[C@@]5(C)CC[C@H](O[C@@H]6O[C@H](C(=O)O)[C@@H](O)[C@H](O)[C@H]6O)C(C)(C)C5CC[C@]43C)[C@@H]2C1` (some centres not stated), “inactive”.

For the origin of these results see PubChem BioAssay (NCATS).
